Hits are enriched below; roughly 8.7% of the tested compounds scored in any of these assays.
VACV Venus inh: vaccinia inhibition (Venus reporter). Vaccinia virus Venus reporter expression, fluorescence. Potency, µM (titrated, usually from 36.5 µM), inactives show top-dose activity change, negative = inhibition, most hits filed as inhibitors. hit rate 0.46% among 330,000. AID 720580; calls by dose curve; tested in A549 cells; further: nearly all actives have a fitted effect of over 30% in size
Pf growth 96h: P. falciparum growth inhibition at 96 hour, primary screen for plastid delayed-death inhibitors | hit rate 6.9% among 320,000 | Potency, µM (titrated, usually from 28.7 µM), without a hit: top-dose activity change, negative = inhibition, actives largely listed as inhibitors | P. falciparum luciferase reporter growth, 96 h | AID 504834
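Luminescence readout: decreased luciferase signal marks inhibited growth of reporter-expressing P. falciparum in infected red cells (2% hematocrit, 0.05% parasitemia final), exposed to compound two generations (96 h, 37 C, 5% CO2).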
VACV mCherry inh: vaccinia inhibition (mCherry reporter); AID 720579; Vaccinia virus mCherry reporter infection, fluorescence; Potency, µM (doses to about 36.5 µM), inactives show at the highest dose activity change, negative = inhibition, actives largely listed as inhibitors; hit rate 0.63% among 310,000; calls by dose curve; tested in A549 cells; further: nearly all actives have a fitted effect of over 35% in size
Pf growth 48h: inhibits P. falciparum growth in the first generation, 48 h. AID 504832. P. falciparum luciferase growth in erythrocytes, 48 h. hit rate 5.9% among 310,000. Potency, µM (series often up to 28.7 µM), for inactives: at the top dose activity change, negative = inhibition, hits mostly inhibitors
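Parasite viability was followed by luminescence of a genomically integrated firefly luciferase. Cultures held 0.1% parasitemia at 2% hematocrit (final), incubated under 5% CO2 at 37 C.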
AMA1-RON2 inh: disrupts binding of P. falciparum AMA1 to RON2; Potency, µM (titrated, usually from 58.2 µM), without a hit: at the top dose activity change, negative = inhibition, most hits filed as inhibitors; AlphaScreen AMA1-biotinylated RON2 peptide binding; hit rate 0.2% among 360,000; AID 720542;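 further: 0% = vehicle wells and -100% = peptide control; nearly all actives have a fitted effect of over 45% in size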
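AMA1 (3D7) with his tag at 25 nM final met compounds first, then biotinylated RON2 peptide at 25 nM; detection used donor plus acceptor beads, 10 µg/mL apiece, read by AlphaScreen after 30 min at room temperature.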
The depositor's hits bear a star; i = inactive; ? = inconclusive; . = no result shown; [ ] = dose if it differs, or a comment. Unless noted, the call rests on the fitted dose curve; in most records, active means well fitted curve in the direction sought with a large enough effect; inconclusive means small, poorly fitted or top-dose-only effect, or another doubt; inactive means no such curve, though single readings can be large; an effect the other way counts as inactive or inconclusive. Unless noted, on the % scale 0 is the no-effect control and ±100 the full control effect; potency means the concentration at half of the fitted maximal effect.

SMILES	VACV Venus inh	Pf growth 96h	VACV mCherry inh	Pf growth 48h	AMA1-RON2 inh
N#Cc1ccccc1S(=O)(=O)N1CCN(c2nc(-c3cccnc3)nc3ccccc23)CC1	-24.5%	4.65µM*	?	9.28µM*	13.0%
Fc1ccc(CSc2ccc3nnc(-c4cccs4)n3n2)cc1	.	?	.	11.1%	-5.5%
Cc1cc(C)c(S(=O)(=O)Nc2cccc(-c3cn4ccccc4n3)c2)c(C)c1	0.1%	.	-18.3%	.	.
c1ccc(CNc2ncnc3ccccc23)cc1	?	-8.5%	-8.2%	?	25.0%
O=C(Cc1ccc(Cl)cc1)NC1CC(=O)N(c2ccc3c(c2)OCCO3)C1 (stereo not drawn)	-3.0%	.	-8.9%	.	.
CC(C)COC(=O)n1c(=O)oc2cc(S(=O)(=O)N3CCCCC3)ccc21	.	.	.	8.28µM*	3.5%
CC(C)(C)C(=O)C(Oc1ccc(Cl)cc1)n1ccnc1 (stereo not drawn)	.	12µM*	.	-6.9%	.
Cc1nn(-c2ccccc2)c(N)c1C1(O)C(=O)N(C(C)C)c2ccccc21 (stereo not drawn)	-4.8%	-15.1%	i	15.4%	-12.0%
Cc1ccc(S(=O)(=O)N(C)CC(O)Cn2c3ccccc3c3ccccc32)cc1 (stereo not drawn)	-29.4%	-24.8%	.	?	-0.7%
Cc1cccc(N(CC(=O)NCCSCc2ccco2)S(=O)(=O)c2ccccc2)c1	-29.6%	?	?	?	7.0%
CCOc1ccc(S(=O)(=O)N2CCN(c3nc(-c4ccccc4)nc4ccccc34)CC2)cc1	-15.4%	.	-11.5%	.	.
Cc1cc(C)c(S(=O)(=O)Nc2ccc(-c3cn4ccccc4n3)cc2)c(C)c1	-26.1%	.	.	14.7µM*	-25.4%
COc1ccc(NC(=O)Cn2c(=O)oc3cc(S(=O)(=O)N4CCC(C)CC4)ccc32)c(OC)c1	-18.1%	.	-18.4%	.	.
CN1CC[C@@]2(C)c3cc(O)ccc3N(C)C12 (stereo partly drawn)	-15.1%	.	-22.2%	.	.
Cc1ccc(S(=O)(=O)c2c(N)n(Cc3ccco3)c3nc4ccccc4nc23)cc1C	.	.	.	10.4µM*	21.1%
CCCCCCCCn1c2c(c(=N)c3ccccc31)CCC2	?	-45.3%	?	12.4%	1.8%
Nc1c(C(=O)c2ccccc2)sc2c1c(=O)[nH]c(=O)n2-c1ccccc1	-14.7%	-2.0%	-10.8%	-15.5%	-0.5%
CCOC(=O)COc1ccc2c(c1)C(=O)CC1(CCCCC1)O2	.	?	.	.	20.9%
O=C(c1ccc(Cl)cc1)c1c[nH]c(C(=O)NNc2cccc(Cl)n2)c1	11.2µM*	?	?	-22.9%	76.9%
O=C(NNc1cccc(Cl)n1)Nc1ccccc1	.	107.3%	.	13.0%	-2.2%
CC(C)CCNc1nc(Nc2ccccc2)c2cnn(C)c2n1	-13.7%[7.34 µM]	.	i[7.34 µM]	.	.
Cc1ccc(C(=O)Nc2cccc(-c3cn4ccccc4n3)c2)cc1	-10.6%	13.1µM*	-10.3%	45.9%	-5.5%
C[C@@]1([C@@H](NC(=O)c2cccs2)c2ccc(-c3ccccc3)cc2)C[C@H]1C1CCCCC1	-3.5%	2.62µM*	-8.9%	1.85µM*	-3.6%
CC1(C)CC(=O)c2cc(OCC(=O)NCc3cccnc3)ccc2O1	.	13.1µM*	.	0.0%	-0.9%
COc1ccc(S(=O)(=O)N(CC(=O)NCCSc2ccccc2)c2ccc(C)cc2)cc1	-4.1%	.	-20.2%	.	.
SMILES	VACV Venus inh	Pf growth 96h	VACV mCherry inh	Pf growth 48h	AMA1-RON2 inh
COc1ccc2c(c1)c(=O)c(C(=O)c1ccc(C)c(C)c1)cn2CC(=O)Nc1ccc2c(c1)OCCO2	-0.5%	.	12.0%	.	.
O=C(CN(C1CCCCC1)S(=O)(=O)c1ccccc1)NCc1ccco1	-14.4%	4.65µM*	-20.9%	-15.6%	-9.9%
COc1ccc(OC)c(CCNC(=O)c2nc(-c3ccc(Cl)cc3)n3c2CCCCC3)c1	-24.6%	.	?	.	.
CC(C)(C)c1ccc(OCCn2cc(C(=O)c3ccco3)c3ccccc32)cc1	-19.0%	.	-10.4%	.	.
CN(C)CCCn1c(=S)[nH]c2ccccc2c1=O	-10.9%	14.5%	i	13.4%	8.5%
CCOC(=O)N1CCN(C(=O)c2ccccc2N(Cc2ccccc2)S(=O)(=O)c2ccccc2)CC1	-1.6%	21.9%	-8.5%	4.65µM*	-3.1%
CCc1nc(N=C(N)N)nc2ccccc12	.	7.4%	.	3.29µM*	.
CS(=O)(=O)NCCc1csc2nc(-c3ccccc3)nn12	-3.2%	.	-7.2%	.	.
CCOC(=O)c1sc2nc3n(c(=O)c2c1C)CCC(C)CC3 (stereo not drawn)	0.0%	-3.2%	i	.	-7.0%
COc1ccc(N2C(=O)[C@@H]3C[C@H]2CN3Cc2cccn2-c2ccc(Cl)cn2)c(C)c1	0.3%	.	-6.9%	.	.
O=c1cc(NCCO)c2ccccc2o1	-9.4%	33.5%	i	.	8.5%
O=C(COc1ccc2c(c1)C(=O)CC1(CCCCC1)O2)NCc1ccccc1	-5.9%	3.7µM*	-22.7%	8.28µM*	-13.9%
Cc1ccc(N2CCN(C(=O)c3ccccc3F)CC2)c(C)c1	-10.8%	3.29µM*	?	-15.3%	-3.7%
CCCCn1c(NC(=O)c2ccco2)c(S(=O)(=O)c2ccc(C)cc2)c2nc3ccccc3nc21	18.2%	?	-8.2%	?	-8.7%
CC1(c2cc([N+](=O)[O-])cc([N+](=O)[O-])c2)CC(C)(C)N(C(=O)c2ccccc2)c2ccccc21 (stereo not drawn)	.	4.3%	.	2.33µM*	-28.6%
O=C(CSc1nnc(Cn2c(=O)sc3ccccc32)n1-c1ccccc1)Nc1nccs1	-0.9%	4.65µM*	-15.5%	?	-8.5%
Cc1ccc(C(=O)Nc2ccc(-n3c(C)nc4ccccc4c3=O)cc2)cc1[N+](=O)[O-]	-18.5%	.	-9.9%	.	.
O=C(COc1ccc(C(=S)N2CCCC2)cc1)Nc1ccccc1C(F)(F)F	-21.3%	?	i	16.9%	-0.6%
CCCCCn1c2c(c(=N)c3ccccc31)CCC2	2.8%[7.34 µM]	?	i[7.34 µM]	0.657µM*	-11.6%
CC(C)(C)C(=O)Nc1ccc(S(=O)(=O)N2CCC(c3nc4ccccc4[nH]3)CC2)cc1	-22.1%	8.28µM*	?	13.1µM*	-5.4%
S=C(S)N1CCCC1	-22.8%	?	-5.4%	10.4µM*	1.7%
C=CCn1c(C)nnc1SCC(=O)N1c2ccccc2NC(=O)C1(C)C	-16.9%	.	i	.	-9.6%
Cc1cccc(Cn2cc(S(=O)(=O)c3cccc(Cl)c3)c(=O)c3cc(F)c(N4CCOCC4)cc32)c1	-14.9%	.	-6.2%	.	.
O=C(Nc1ccc(S(=O)(=O)Nc2ccccc2)cc1)C1COc2ccccc2O1 (stereo not drawn)	-21.2%	0.465µM*	-8.2%	?	-9.5%
CCOC(=O)N1CCC(NC(=O)c2sc3nc4n(c(=O)c3c2C)CCCC4)CC1	-19.3%	2.33µM*	-26.0%	.	1.3%
CN1CCN(c2nc(-c3cccnc3)nc3ccccc23)CC1	-10.1%	-19.6%	-10.6%	?	-0.9%
CCCS(=O)(=O)c1nc(S(=O)(=O)c2ccc(C)cc2)c(N2CCC(C)CC2)s1	-1.5%[7.34 µM]	14.7µM*	-19.1%[7.34 µM]	?	23.9%
COc1ccc(CN(C(=O)c2ccccc2OC)C2CCS(=O)(=O)C2)cc1 (stereo not drawn)	.	1.0%	.	?	2.2%
CCCN(CCC)CCNC(=O)c1cc2c(-c3ccc(Cl)cc3)nn(C)c2s1	?	11.1%	?	0.465µM*	-10.0%

From PubChem BioAssay
